According to PubChem BioAssay:
Unmarked numbers belong to inactive results. Entries that show only a call come without a potency. For some of these results: Potency and affinity values are given separately. The source made the active and inactive calls. Unless noted, the rule behind the calls is not given here.

Key:
[1] = antimalarial activity against Dd2 strain (AID 2302;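 active = growth inhibition above 50% at the single 2 µM test dose, taken to imply half-maximal potency below 2 µM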); conditions: P. falciparum Dd2 in RBCs, LDH growth readout, 72 h; at 2 µM; stronger effect = higher value
[2] = HepG2 cytotoxicity, primary screen, cytotoxicity control for P. falciparum antimalarial project, cell-based, ATP luminescence (AID 2303;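 active = inhibition above 50%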); conditions: HepG2 viability, 24-48 h, at 10 µM, stronger effect = higher value
[3] = biological target: L-lactate dehydrogenase (Plasmodium falciparum (isolate CDC / Honduras)) (UniProt Q27743); experiment: PfLDH activity inhibition – cell lysate, 3D7 strain, counter-screen for P. falciparum growth inhibition project (AID 2304); conditions: P. falciparum 3D7 crude extract, LDH APAD/NBT absorbance; at 2 µM; stronger effect = higher value
L-lactate dehydrogenase (Plasmodium falciparum (isolate CDC / Honduras)), sequence (Q27743 whole entry, looked up): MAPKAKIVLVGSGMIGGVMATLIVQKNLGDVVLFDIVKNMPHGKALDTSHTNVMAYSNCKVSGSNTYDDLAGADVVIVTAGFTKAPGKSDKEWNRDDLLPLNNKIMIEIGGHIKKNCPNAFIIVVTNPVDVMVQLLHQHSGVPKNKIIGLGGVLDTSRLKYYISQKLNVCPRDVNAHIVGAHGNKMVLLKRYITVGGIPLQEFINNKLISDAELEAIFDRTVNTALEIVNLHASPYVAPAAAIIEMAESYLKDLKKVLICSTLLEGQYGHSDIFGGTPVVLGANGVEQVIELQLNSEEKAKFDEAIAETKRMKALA

[4] = inhibition of 3D7 malaria parasite growth – strain 3D7 (AID 2306); conditions: P. falciparum 3D7 erythrocytic growth, LDH absorbance, 72 h; at 2 µM; stronger effect = higher value
[5] = biological target: Calcium-dependent protein kinase 1 (Plasmodium falciparum (isolate 3D7)) (UniProt P62344); experiment: PfCDPK1 kinase inhibitors, biochemical, TCAMS library (AID 1159585; cut-off not given, nearly all actives have IC50 up to about 0.98 µM;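 note: inhibitors leave more ATP so luminescence rises with inhibition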); conditions: recombinant PfCDPK1, Kinase-Glo ATP depletion luminescence
Calcium-dependent protein kinase 1 (Plasmodium falciparum (isolate 3D7)), sequence (P62344 whole entry, looked up): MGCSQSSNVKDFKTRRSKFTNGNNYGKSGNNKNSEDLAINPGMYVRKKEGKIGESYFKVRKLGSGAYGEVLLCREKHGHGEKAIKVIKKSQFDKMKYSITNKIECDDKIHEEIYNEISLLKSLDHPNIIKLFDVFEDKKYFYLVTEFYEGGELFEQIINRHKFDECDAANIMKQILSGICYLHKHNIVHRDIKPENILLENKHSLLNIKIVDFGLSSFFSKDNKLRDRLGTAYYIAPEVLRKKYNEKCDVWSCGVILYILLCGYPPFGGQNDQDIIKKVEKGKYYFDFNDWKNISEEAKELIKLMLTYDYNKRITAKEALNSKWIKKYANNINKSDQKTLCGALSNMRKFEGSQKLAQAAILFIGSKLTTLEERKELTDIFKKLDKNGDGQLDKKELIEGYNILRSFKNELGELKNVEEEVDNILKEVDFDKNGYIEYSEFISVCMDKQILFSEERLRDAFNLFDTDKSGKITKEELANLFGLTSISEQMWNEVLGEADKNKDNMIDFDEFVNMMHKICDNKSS

[6] = biological target: Plasmodium falciparum protein kinase 6 (PK6, PF3D7_1337100) (UniProt Q8IDW1); experiment: PfPK6 kinase inhibitors, biochemical, TCAMS library (AID 1159586); conditions: recombinant PfPK6, Kinase-Glo ATP depletion luminescence
Plasmodium falciparum protein kinase 6 (PK6, PF3D7_1337100), sequence (Q8IDW1 1-305): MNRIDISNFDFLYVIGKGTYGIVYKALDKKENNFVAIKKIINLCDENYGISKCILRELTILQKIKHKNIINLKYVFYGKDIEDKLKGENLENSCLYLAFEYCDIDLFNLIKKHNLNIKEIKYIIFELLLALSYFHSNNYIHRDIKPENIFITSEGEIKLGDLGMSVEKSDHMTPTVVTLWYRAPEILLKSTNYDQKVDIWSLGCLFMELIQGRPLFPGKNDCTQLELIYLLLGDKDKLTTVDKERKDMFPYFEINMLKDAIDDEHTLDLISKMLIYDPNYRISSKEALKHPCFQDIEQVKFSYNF

[7] = biological target: Protein kinase 7 (PK7), Plasmodium falciparum 3D7 (PF3D7_0213400) (UniProt Q7YTF7); experiment: inhibition of Plasmodium PK7 catalytic activity – biochemical, TCAMS antimalarial set, Kinase-Glo luminescence (AID 1159587); conditions: recombinant PfPK7, Kinase-Glo ATP depletion luminescence
Protein kinase 7 (PK7), Plasmodium falciparum 3D7 (PF3D7_0213400), sequence (Q7YTF7 1-343): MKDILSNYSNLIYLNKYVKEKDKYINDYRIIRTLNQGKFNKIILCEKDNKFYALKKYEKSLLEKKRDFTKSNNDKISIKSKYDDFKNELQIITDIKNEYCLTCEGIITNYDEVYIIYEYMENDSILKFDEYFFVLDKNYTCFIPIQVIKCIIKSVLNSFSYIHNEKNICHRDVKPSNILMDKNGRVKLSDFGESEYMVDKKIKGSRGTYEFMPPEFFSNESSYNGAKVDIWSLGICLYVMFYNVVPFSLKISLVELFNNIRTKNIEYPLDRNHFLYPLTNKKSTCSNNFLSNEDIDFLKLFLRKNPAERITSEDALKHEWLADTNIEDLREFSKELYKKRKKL

[8] = biological target: Calcium-dependent protein kinase 4 (Plasmodium falciparum (isolate 3D7)) (UniProt Q8IBS5); experiment: PfCDPK4 kinase inhibitors, biochemical, TCAMS library (AID 1159588; cut-off not given, nearly all actives have IC50 up to about 0.91 µM); conditions: recombinant PfCDPK4, Kinase-Glo ATP depletion luminescence
Calcium-dependent protein kinase 4 (Plasmodium falciparum (isolate 3D7)), sequence (Q8IBS5 whole entry, looked up): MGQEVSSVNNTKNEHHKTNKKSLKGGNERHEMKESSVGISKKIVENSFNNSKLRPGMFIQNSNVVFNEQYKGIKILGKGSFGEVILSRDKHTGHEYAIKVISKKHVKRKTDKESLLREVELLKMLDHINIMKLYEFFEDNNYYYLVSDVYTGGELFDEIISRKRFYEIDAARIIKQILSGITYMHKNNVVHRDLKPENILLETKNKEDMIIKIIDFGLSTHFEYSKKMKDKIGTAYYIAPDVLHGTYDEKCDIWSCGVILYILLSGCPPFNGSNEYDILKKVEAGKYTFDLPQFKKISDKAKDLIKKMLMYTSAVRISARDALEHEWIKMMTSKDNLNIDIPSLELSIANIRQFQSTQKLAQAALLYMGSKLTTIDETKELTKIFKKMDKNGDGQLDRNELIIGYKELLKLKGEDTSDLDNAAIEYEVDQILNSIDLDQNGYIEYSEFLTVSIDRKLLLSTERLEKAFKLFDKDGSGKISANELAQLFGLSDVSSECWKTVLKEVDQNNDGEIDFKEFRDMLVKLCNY

SMILES	growth inhibition [1]	inhibition [2]	inhibition [3] [%]	growth inhibition [4]	outcome [5]	outcome [6]	outcome [7]	outcome [8]
C#CCNCc1ccc(-c2ccc(-c3nc4ccc(C(F)(F)F)cc4[nH]3)s2)cc1	28%	37%	0	98% (active)	inactive	inactive	inactive	inactive
Cc1sc(CNCCCNc2cc(=O)c3ccccc3[nH]2)c(C(F)(F)F)c1C	70% (active)	-12%	1	99% (active)	inactive	inactive	inactive	inactive
CCC(C)NC(=O)CN1CN(c2ccccc2)C2(CCN(C(=O)c3ccc(-c4ccccc4)cc3)CC2)C1=O (stereo not drawn)	100% (active)	-1%	-2	100% (active)	inactive	inactive	inactive	inactive
Oc1ccc(Cc2ccccc2)cc1CNC1CCCCC1	98% (active)	30%	-1	96% (active)	inactive	inactive	inactive	inactive
Cc1csc2nc(-c3ccccn3)nc(Nc3ccncn3)c12	85% (active)	47%	-3	97% (active)	inactive	inactive	inactive	inactive
Cc1cc(N[C@@H](Cc2ccccc2)C(=O)NC2CCCC2)nc(NCc2ccccc2C)n1	20%	2%	3	91% (active)	inactive	inactive	inactive	inactive
O=C(Nc1cccc(-c2cc(-c3c(Cl)cccc3Cl)no2)c1)c1cnc2ccccc2c1	34%	-6%	-3	87% (active)	inactive	inactive	inactive	inactive
O=C(n1c(-c2cc3ccccc3n2C(=O)C(F)(F)F)cc2ccccc21)C(F)(F)F	80% (active)	30%	5	94% (active)	inactive	inactive	inactive	inactive
Oc1ccc(CCCNc2nc(NCc3cccc4ccccc34)nc(N3CCCNCC3)n2)cc1	62% (active)	98% (active)	-2	96% (active)	inactive	inactive	inactive	inactive
CC(C)(C)CCN1CCC(CNC(=O)c2cc(-c3cccc(C(F)(F)F)c3)cs2)C1 (stereo not drawn)	13%	47%	-1	93% (active)	inactive	inactive	inactive	inactive
Cc1cccc2[nH]c(-c3cccc(-c4ccc(NC(=O)c5ccc(=O)[nH]n5)cc4)c3)nc12	27%	18%	1	101% (active)	inactive	inactive	inactive	inactive
COc1ccc2nccc([C@@H](O)CN3CCC(NC(=O)C(c4cc5ccccc5o4)N4CCN(c5ccccc5OC)CC4)CC3)c2c1 (stereo partly drawn)	83% (active)	14%	-5	99% (active)	inactive	inactive	inactive	inactive
CCn1ccc2c(N3CCCC3=O)cc(C(=O)N[C@@H](Cc3ccccc3)[C@H](O)CNC(C)(C)CCCC(C)C)cc21	98% (active)	11%	-3	96% (active)	inactive	inactive	inactive	inactive
Cc1sc2ncnc(Sc3nnc(N)s3)c2c1C	100% (active)	9%	-1	101% (active)	inactive	inactive	inactive	inactive
Cc1nc(-c2nc(NCc3ccccn3)ncc2-c2ccsc2)sc1C	87% (active)	-2%	4	92% (active)	inactive	inactive	inactive	inactive
COc1ccc(Nc2nc(NCc3ccc(-n4ccnc4)cc3)cc(-c3ccc(OC)cc3)n2)cc1	25%	8%	-2	96% (active)	inactive	inactive	inactive	inactive
CCn1c(-c2cc(C)on2)nc2cnc(Oc3ccc(C(=O)N4CC(=O)N(C)C4C(C)(C)C)cc3)cc21 (stereo not drawn)	57% (active)	44%	4	81% (active)	inactive	inactive	inactive	inactive
CC(CCc1ccc(OCc2ccccc2)cc1)NCC(O)c1ccccc1 (stereo not drawn)	72% (active)	9%	-1	86% (active)	inactive	inactive	inactive	inactive
O=C(Nc1cccc(F)c1)N[C@H]1CCN(CCCCCNC(=O)[C@@H]2C[C@H]2c2ccc(Cl)c(Cl)c2)C1	1%	41%	-1	90% (active)	inactive	inactive	inactive	inactive
COc1cccc(-c2cccc(CNC3CCN(CC4Cn5c(=O)ccc6ccc(F)c4c65)CC3)c2)c1 (stereo not drawn)	15%	23%	4	99% (active)	inactive	inactive	inactive	inactive
Cc1cc(C)c2nc(N3CCC(C(=O)NCCCN4CCC(N5CCCCC5)CC4)CC3)sc2c1	34%	99% (active)	-5	99% (active)	inactive	inactive	inactive	inactive

SMILES	growth inhibition [1]	inhibition [2]	inhibition [3] [%]	growth inhibition [4]	outcome [5]	outcome [6]	outcome [7]	outcome [8]
COc1ccccc1C1CCN(C2CCC(NC(=O)/C=C/c3ccc(C(F)(F)F)cc3F)CC2)CC1 (stereo not drawn)	2%	63% (active)	2	95% (active)	inactive	inactive	inactive	inactive
COc1cccc2c(C)cc(NCc3ccc(Cl)cc3)nc12	5%	7%	5	97% (active)	inactive	inactive	inactive	inactive
CC1(C)S(=O)(=O)CC(O)CS1(=O)=O	9%	8%	3	98% (active)	inactive	inactive	inactive	inactive
O=c1[nH]c(=O)n2c(nc3ccccc32)[nH]1	-1%	21%	6	95% (active)	inactive	inactive	inactive	inactive
COc1cc(Cc2cnc(N)nc2N)cc(OC)c1OCCCCCN1C(=O)c2ccccc2C1=O	4%	5%	3	97% (active)	inactive	inactive	inactive	inactive
c1ccc(-c2ccc(CNCc3ccc(-c4cccc(-c5nc6ccccc6[nH]5)c4)cc3)s2)nc1	80% (active)	48%	-1	98% (active)	inactive	inactive	inactive	inactive
COC(=O)c1cc(C(O)CNC(C)CCCc2ccccc2)ccc1O (stereo not drawn)	97% (active)	17%	0	99% (active)	inactive	inactive	inactive	inactive
Cc1cccc2[nH]c(-c3cccc(-c4cccc(C(=O)NCCc5cn(C)cn5)c4)c3)nc12	78% (active)	12%	8	101% (active)	inactive	inactive	inactive	inactive
CCC(C)NS(=O)(=O)c1ccc2nc(Nc3ccc(C)cc3)n(C3CCCCC3C)c2c1 (stereo not drawn)	99% (active)	1%	1	95% (active)	inactive	inactive	inactive	inactive
Nc1nc2c(ncn2OC[C@H]2COP(=O)(O)CO2)c(=O)[nH]1	32%	1%	-2	92% (active)	inactive	inactive	inactive	inactive
Cc1ccc(O)cc1Nc1ccnc2cc(-c3ccc(CN4CCCCC4)o3)ccc12	99% (active)	16%	0	100% (active)	inactive	inactive	inactive	inactive
O=C(Nc1ccccc1)N(Cc1cccc(-c2ccc(CNC3CCCC3)cc2)c1)C1CCN(Cc2ccccc2)CC1	96% (active)	100% (active)	8	101% (active)	inactive	inactive	inactive	inactive
O=C(Nc1ccc(-c2nc3ccccc3[nH]2)cc1)c1ccc(Cl)c([N+](=O)[O-])c1	4%	6%	1	99% (active)	inactive	inactive	inactive	inactive
Cc1ccc2c(NN=Cc3ccccc3[N+](=O)[O-])cc(C)nc2c1	100% (active)	13%	4	102% (active)	inactive	inactive	inactive	inactive
O=C(NCCCCN1CCN(c2cccc(Cl)c2Cl)CC1)c1ccc2c(c1)CCN(C1CCC1)CC2	31%	97% (active)	3	95% (active)	inactive	inactive	inactive	inactive
CC(C)NCc1ccc(-c2cccc(NC(=O)c3cccc(Cl)c3)c2)cc1	87% (active)	24%	1	100% (active)	inactive	inactive	inactive	inactive
COc1cc2c(cc1COc1ccccc1)CCN1Cc3cc(OC)c(OC)cc3CC21 (stereo not drawn)	84% (active)	-1%	2	99% (active)	inactive	inactive	inactive	inactive
Cc1[nH]c2ccccc2c1C(=O)C(C)Sc1nnc(-c2ccccc2F)o1 (stereo not drawn)	99% (active)	24%	-2	99% (active)	inactive	inactive	inactive	inactive
COc1ccc2nccc([C@@H](O)CN3CCC(NC(=O)c4[nH]c5ccccc5c4-c4ccccc4)CC3)c2c1	68% (active)	18%	0	96% (active)	inactive	inactive	inactive	inactive
COc1ccc2nccc([C@@H](O)CN3CCC(NCc4nc5c([N+](=O)[O-])cccc5[nH]4)CC3)c2c1	84% (active)	13%	-2	101% (active)	inactive	inactive	inactive	inactive
